Test results reported in the supplement of paper PMC3334620.
In all, about 33,000 sequences were measured (“E-score (-0.5 to 0.5)”: median about -0.011, highest 2% from about 0.28 on). Shown is part of a subset that was picked to be rich in the highest values.

molecular target: T1, Gcr1 (UniProt P07261); assay: PBM E-score (8-mer binding enrichment) (E-score (-0.5 to 0.5)); higher = stronger / more preferred TF binding; conditions: protein concentration: 100 nM; construct: GST-full length
T1 sequence: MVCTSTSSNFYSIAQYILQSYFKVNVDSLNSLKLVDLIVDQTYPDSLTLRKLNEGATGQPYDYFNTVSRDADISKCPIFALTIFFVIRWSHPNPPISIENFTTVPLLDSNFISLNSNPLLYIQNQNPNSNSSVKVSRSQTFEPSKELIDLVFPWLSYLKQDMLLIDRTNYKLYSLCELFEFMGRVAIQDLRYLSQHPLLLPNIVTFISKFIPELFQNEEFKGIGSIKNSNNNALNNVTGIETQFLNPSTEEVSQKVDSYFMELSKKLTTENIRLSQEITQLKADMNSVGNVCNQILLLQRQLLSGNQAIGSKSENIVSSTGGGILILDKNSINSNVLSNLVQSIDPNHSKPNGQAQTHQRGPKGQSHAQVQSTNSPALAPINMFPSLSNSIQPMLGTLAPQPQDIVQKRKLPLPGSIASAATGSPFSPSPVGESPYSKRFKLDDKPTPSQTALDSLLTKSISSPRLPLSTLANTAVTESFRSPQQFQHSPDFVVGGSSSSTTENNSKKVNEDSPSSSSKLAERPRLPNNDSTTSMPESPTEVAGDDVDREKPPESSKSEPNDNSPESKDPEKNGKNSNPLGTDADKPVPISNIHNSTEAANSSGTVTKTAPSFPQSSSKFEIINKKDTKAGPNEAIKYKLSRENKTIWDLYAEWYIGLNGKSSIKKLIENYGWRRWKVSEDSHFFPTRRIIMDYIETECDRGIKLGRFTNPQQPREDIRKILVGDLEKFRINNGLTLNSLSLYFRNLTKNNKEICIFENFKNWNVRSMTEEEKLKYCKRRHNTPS
Method: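 Universal 'all 10-mer' protein binding microarrays (Agilent AMADID 015681) probed with GST-tagged S. cerevisiae TFs (full-length or DBD) made by in vitro transcription/translation (PURExpress), about 100-200 nM. Bound TF was detected with fluorescent anti-GST. Each ungapped 8-mer (which stands for itself and its reverse complement) is scored by the PBM enrichment score (E-score), a modified Wilcoxon-Mann-Whitney statistic from -0.5 to +0.5, computed with the Universal PBM Analysis Suite. Scale: above 0.35 generally sequence-specific binding.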

Row | Sequence | PBM E-score
1 | CGAGCCCA | -0.119
2 | TAGCTGCA | -0.0344
3 | CTGGTCAA | 0.0775
4 | AATGGTGC | 0.208
5 | GATGCTAC | 0.338
6 | CCAAACAA | 0.213
7 | AGCACTAA | -0.0258
8 | CGATCAAG | -0.0812
9 | CCTATTTA | 0.247
10 | AATACCAC | 0.097
11 | CAAGGAAG | 0.143
12 | CGGGTTCA | -0.204
13 | CCGCTAGA | -0.00443
14 | CAAGTGGC | 0.146
15 | CGAGCCAA | -0.00353
16 | GGCAACCA | 0.374
17 | AGATGCTG | 0.282
18 | AGGGCGCG | 0.194
19 | AGAATTCC | 0.164
20 | GGCTACTA | 0.219
21 | AACTAGGC | 0.122
22 | CCGGCTTC | 0.358

Row | Sequence | PBM E-score
23 | AAAGCCAC | 0.0178
24 | AGGATTCA | -0.164
25 | TCCCACGA | 0.244
26 | CAAGCTGA | -0.139
27 | CTACAGGA | 0.204
28 | ACCTGAGA | -0.038
29 | CTGATGCC | -0.0173
30 | CACCACTG | 0.167
31 | CCCACAAG | 0.0598
32 | GCACGCCA | -0.0682
33 | AGTCCAGA | -0.0665
34 | GGCGCCTA | 0.385
35 | CAAAATTC | 0.306
36 | GCACCCTA | 0.297
37 | GTAGGATA | -0.109
38 | AGATAACA | -0.0519
39 | AAAATTGG | 0.316
40 | AAAAAAGT | 0.135
41 | CAAAGGAC | -0.127
42 | GTGTATAA | -0.0442
43 | AAGATTAA | 0.233
44 | AGAATACG | 0.182

Row | Sequence | PBM E-score
45 | ACACACTC | 0.0505
46 | CGTGAGGC | -0.0867
47 | CCCGAAAG | 0.224
48 | AAGAAAAT | 0.304
49 | GGCGGGGA | 0.304
50 | AATACAGA | -0.0124
51 | AATACTGT | 0.0108
52 | AGGCCGCA | -0.0993
53 | GCGGTTCC | 0.314
54 | CGGAATCC | 0.417
55 | AAGCTGCC | 0.347
56 | GATGCTGA | 0.312
57 | AAACAGGC | -0.117
58 | TCCGACAA | -0.0648
59 | GAGGCGCA | 0.0503
60 | AAGTAGCT | 0.208
61 | CATGCGGC | -0.0307
62 | CCTAGGTC | -0.17
63 | TCCATAGA | 0.203
64 | GCTCGCGA | 0.0716
65 | GCTTTGGA | 0.0838
66 | AGAAGCCC | 0.386

Row | Sequence | PBM E-score
67 | GAGCGAAC | -0.28
68 | ACACGCAG | 0.323
69 | CACAGCCC | -0.232
70 | GATGGATA | 0.0193
71 | CATTGAAC | 0.0331
72 | AAGCCGAT | -0.0786
73 | AGTGCCGA | -0.0356
74 | ATGATTCA | -0.105
75 | GACTGGAA | 0.325
76 | CTTCCAAC | 0.181
77 | GTCCGTAA | 0.215
78 | ACATCCAC | 0.133
79 | AAATGGGA | 0.194
80 | GTGAGAAC | -0.0123
81 | GGCATTTA | -0.124
82 | CAGCGCCA | 0.0174
83 | AGGAGTCC | 0.303
84 | CTTTAGGA | 0.249
85 | CCCCGTCG | 0.00224
86 | ACACAAAA | 0.141
87 | GATGCCGC | 0.267
